The list is not random: actives were taken first. Their share in the collection is about 2.2%.
PLC-beta3 inh: blocks human PLC-beta3 enzyme activity; 370,000 compounds, 0.18% hits; AID 720704; Purified PLC-beta3, fluorogenic substrate, fluorescence; Q01970; inhibition, % at 12.2 µM; in the data active = inhibition above about 11%
PLCg1 inh: inhibitors of human phospholipase C gamma1 | P19174 | 370,000 compounds, 0.84% hits | purified PLC-gamma1, fluorogenic substrate, fluorescence | inhibition, % at 12.2 µM; in the data active = inhibition above about 9.5%
PfM18AAP inh-1: PfM18AAP enzyme inhibition. recombinant PfM18AAP, H-Glu-NHMec fluorogenic cleavage. inhibition, % at 7.35 µM. 290,000 compounds, 1.2% hits. AID 1822;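 active = inhibition above the campaign mean inhibition over all tested compounds plus 3 SD, cut at about 28% in these data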
NPR2 activator: GC-B (human) receptor activation; P20594; HEK293-GC-B cells, CNP EC30, cGMP TR-FRET; 0% at EC30 CNP, 100% saturating CNP; activation, % at 10 µM; 370,000 compounds, 0.11% hits; AID 1920062;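 active = activation at 10 µM reaching about 35% in either raw or pattern-adjusted values, limit read from the data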
Rce1 inhib: blocks yeast Ras-converting enzyme; yeast membranes, quenched prenylated peptide cleavage fluorescence; calls only; AID 2563; 290,000 compounds, 0.27% hits;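 active = fall in fluorescence gain of 50% or more versus controls, with final raw signal at or below 3038400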
NPR1 activator: GC-A (human) enzyme activation; HEK293 GC-A cells, cGMP TR-FRET, EC30 ANP; 0% at EC30 ANP, 100% saturating ANP; activation, % at 10 µM; 370,000 compounds, 0.14% hits; AID 1671463; in the data active = activation above about 40%
PfM18AAP inh-2: confirmation of Plasmodium falciparum M18 aspartyl aminopeptidase inhibitors | AID 2170 | inhibition, % at 7.35 µM | 2,400 compounds, 28% hits | shares compounds with PfM18AAP inh-1 | recombinant PfM18AAP, H-Glu-NHMec fluorogenic cleavage;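 active = mean inhibition over replicate wells above the hit cutoff set for the earlier primary screen, cut at about 29% in these data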
CTSL1 confirm: Cathepsin L (human) inhibition, confirmation | shares compounds with PfM18AAP inh-1 | purified cathepsin L1, Z-Leu-Arg-MCA fluorescence | inhibition, % at 5.96 µM | 2,400 tested, under 10 active;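 active = average inhibition across replicates above the hit cutoff set in the earlier primary screen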
Hits are given with their value; - = inactive; . = no result shown; + = active, no number.

SMILES	PLC-beta3 inh	PLCg1 inh	PfM18AAP inh-1	NPR2 activator	Rce1 inhib	NPR1 activator	PfM18AAP inh-2	CTSL1 confirm
Cc1ccc(-n2c(O)c(/C=N/c3ncn[nH]3)c3ccccc3c2=O)cc1	-	-	37	-	-	-	-	-
Cc1ccc(S(=O)(=O)Nc2cccc3ncccc23)cc1	-	-	-	-	-	-	.	.
C[C@H](O)[C@@H]1CN2CCc3c([nH]c4c(-c5ccc6c(c5)OCO6)cccc34)[C@@H]2C[C@@H]1N(C)C(=O)c1ccco1	-	-	.	-	.	-	.	.
O=C(Cc1ccc(NC(=O)C2CCCN(C(=O)C3CCC3)C2)cc1)Nc1ccc(C(=O)N2CCOCC2)cc1 (stereo not drawn)	-	-	.	-	.	-	.	.
Cc1cc(SCC(=O)N/N=C/c2ccc(O)c(O)c2O)c(C)cc1Br	-	-	53	-	-	-	-	-
COc1ccc(N2C(N)=C(C#N)C(c3ccsc3)C3=C2CCCC3=O)c(OC)c1 (stereo not drawn)	-	-	35	-	-	-	-	-
O=C(CSc1nc2[nH]ncc2c(=O)[nH]1)c1ccccc1	-	-	48	-	-	-	40	-
Cc1c(NC(=S)N/N=C/c2cc([N+](=O)[O-])ccc2O)c(=O)n(-c2ccccc2)n1C	-	-	-	-	-	-	.	.
Cc1cc(C)cc(C(=O)OCCCN(C)C2CN(Cc3cn(Cc4ccccc4F)nn3)S(=O)(=O)C2)c1 (stereo not drawn)	-	-	.	-	.	-	.	.
COc1cccc(N/N=C/c2cccc(Br)c2O)c1	-	-	-	-	-	-	.	.
CN(C)c1ccc(/C=N/Nc2ccc(-n3ccnc3)nn2)cc1	-	-	34	-	-	-	-	-
Cc1cc(C)c(C(=O)NC2CC(C)(C)Cc3c2cnn3-c2cccc(F)c2)[nH]1 (stereo not drawn)	-	-	-	-	-	-	.	.
C/C(=N\Nc1nc(N)cc(Cl)n1)c1cccc(N)c1	-	-	-	-	-	-	.	.
NC(=O)c1c(N)[nH]c(C(=O)c2ccccc2)c1-c1ccccn1	-	-	.	-	.	-	.	.
CC(=O)N1CC[n+]2c(-c3ccc(Cl)cc3)csc21	-	-	39	-	-	-	-	-
Nc1nc2c(ncn2[C@@H]2O[C@H](CNCc3ccc(F)c(N4CCOCC4)c3)[C@@H](O)[C@H]2O)c(=O)[nH]1	-	-	.	-	.	-	.	.
O=C(C[C@H]1C/C=C\CC[C@@H](Cc2ccc(F)cc2)C(=O)OC[C@H]2CCCN2C1=O)N[C@H](CO)Cc1ccccc1	-	-	.	-	.	-	.	.
NS(=O)(=O)c1ccc(CCNC(=O)c2cccc3ccccc23)cc1	-	-	-	-	-	-	.	.
O=C(CSc1nnc(-c2ccccc2)n1Cc1ccco1)Nc1ccc(Oc2ccccc2)cc1	-	-	.	-	.	-	.	.
COc1cc(/C(C)=N/Nc2ccc(C(=O)O)cc2)cc(OC)c1OC	-	-	-	-	-	-	.	.
O=[N+]([O-])c1ccc(NN=Cc2cccc(O)c2)nc1	-	-	.	-	.	-	.	.
Cc1ccc2[nH]c3c(c2c1)CCc1cn[nH]c1-3	-	-	33	-	-	-	-	-
COc1cc([N+](=O)[O-])ccc1NC(=O)NNC(=O)c1sccc1C	-	-	52.7	-	-	-	44.6	-
CC(=O)CC[C@H]1CC[C@]2(CCCN(C(=O)c3ccno3)C2)O1	-	-	.	-	.	-	.	.
O=C(Nc1ccc(S(=O)(=O)Nc2ccccc2)cc1)C1COc2ccccc2O1 (stereo not drawn)	-	-	-	-	+	-	.	.
SMILES	PLC-beta3 inh	PLCg1 inh	PfM18AAP inh-1	NPR2 activator	Rce1 inhib	NPR1 activator	PfM18AAP inh-2	CTSL1 confirm
O=C(CCCN1C(=O)/C(=C\c2cccs2)SC1=S)Nc1ccc(O)cc1C(=O)O	-	-	-	-	-	-	.	.
O=[N+]([O-])c1ccc(N/N=C/c2cn(Cc3ccc(F)cc3)c3ccccc23)nc1	-	-	40.1	-	-	-	-	-
COc1ccc(S[C@]2(C(=O)N3CCOCC3)CC(=O)N(c3ccc(C#N)cc3)[C@@H]2c2ccc(OC)cc2)cc1	-	-	.	-	.	-	.	.
CC1CCCC(C)N1CCCNC(=O)CN1C(=O)COc2ccc(S(=O)(=O)N3CCOCC3)cc21 (stereo not drawn)	-	-	-	-	-	-	.	.
O=C(O)CCC(=O)Nc1sc2c(c1C(=O)Nc1ccccc1)CCCCC2	-	-	37	-	.	-	-	-
CC(=O)Nc1ccc(SCC(=O)N(C)CC(=O)Nc2ccccc2Cl)cc1	-	-	.	-	.	-	.	.
CC(C)CC(CCOCCO)NC(=O)OCc1ccccc1[N+](=O)[O-] (stereo not drawn)	-	-	.	-	.	-	.	.
Cc1ccccc1/C=N/N=C1/NC(=O)CCS1	-	-	65	-	.	-	-	-
CC(NC(=O)c1sc2cc([N+](=O)[O-])ccc2c1Cl)C(C)(C)C (stereo not drawn)	-	-	38.2	-	-	-	30.8	-
O=C(NC(=S)Nn1cnnc1)c1ccccc1Br	-	-	79	-	-	-	78	-
COc1ccc(C2c3[nH]c4ccccc4c3C[C@H]3C(=O)N(c4ccccc4C(=O)N4CCC(C(=O)O)CC4)C(=O)N23)cc1 (stereo partly drawn)	-	-	-	-	-	-	.	.
C[C@H](CO)N1C[C@H](C)[C@H](CN(C)C(=O)Nc2ccc3c(c2)OCO3)OCc2cnnn2CCCC1=O	-	-	.	-	.	-	.	.
COc1cc(C2Nc3ccc4ncccc4c3C3=C2C(=O)CCC3)cc(OC)c1O (stereo not drawn)	-	-	43.2	-	-	-	-	-
Cc1cccc(N2CCN(Cc3cc(=O)n4ccsc4n3)CC2)c1C	-	-	-	-	-	-	.	.
CCOC(=O)C1CCCN(C(=O)Cn2sc3nc(C)cc(C)c3c2=O)C1 (stereo not drawn)	.	.	59.2	.	-	.	-	-
O=C(C1=C[C@H](c2ccc3c(c2)OCO3)C[C@H](OCc2ccc(CO)cc2)O1)N1CCCCCCC1	-	-	32.7	-	-	-	-	-
Cn1ccc(C(=O)NC(=S)Nc2ccc([N+](=O)[O-])cc2O)n1	-	-	34	-	-	-	41	-
C=CCn1c(-c2sccc2C)n[nH]c1=S	-	-	32	-	-	-	-	-
CN(C)/C=C/c1oc2ccc(O)cc2c1[N+](=O)[O-]	-	-	36	-	-	-	-	-
COC(=O)[C@]12C[C@H](CC(=O)NCc3cccs3)C(=O)N(Cc3ccccc3)C1=C[C@H](C(C)C)O[C@@H]2C1CC1	-	-	.	-	.	-	.	.
CCOC(=O)[C@]12CCCC3=C1N(CCC3)C(=O)[C@@H](CC(=O)NCc1ccc(OC)c(OC)c1)C2	-	-	.	-	.	-	.	.
CCN(C(=O)[C@@H](C)[C@@H](O)c1ccc2ccccc2c1)c1ccccc1	-	-	.	-	.	-	.	.
O=S(=O)(NNc1ccc(Cl)nn1)c1ccc(F)cc1	-	-	69.2	-	-	-	64.1	-
Cc1ccc(NC(=O)CCc2ccc(S(=O)(=O)NC3CCCCC3)cc2)cc1	-	-	-	-	+	-	.	.
COC(=O)c1cc(-c2cnc(OC)nc2OC)c(=O)n2c1CCC2	-	-	.	-	.	-	.	.
Cc1nc(C)c(C(=O)NNC(=O)Nc2ccc(Cl)cc2)s1	-	-	55	-	-	-	-	-
CCOC(=O)c1sc(N=NC2=C(O)CCCC2=O)c(C(=O)OCC)c1C	-	-	34.6	-	-	-	-	-
Cc1cc(C)cc(NC(=O)NNC(=O)c2cc3occc3[nH]2)c1	-	-	55.6	-	-	-	-	-
O=C(c1ccc(Cl)cc1)c1c[nH]c(C(=O)NNc2cccc(Cl)n2)c1	-	-	51	-	-	-	36	-
CC(C)(C)CCNc1nc(-c2ccccn2)nnc1-c1ccccc1	-	-	.	-	.	-	.	.

High-throughput results deposited in PubChem BioAssay by several laboratories.
